Source: PubChem BioAssay
TDP1 inh = qHTS Assay for Inhibitors of Tyrosyl-DNA Phosphodiesterase (TDP1) | recombinant TDP1, AlphaScreen DNA substrate cleavage | AID 485290, 2010 | Potency, µM (series often up to 130 µM), most hits filed as inhibitors | hit rate 0.28% among 350,000 | Tyrosyl-DNA phosphodiesterase 1 (Homo sapiens), Q9NUW8; further: nearly all actives have a fitted effect of over 40% in size
Target sequence (Q9NUW8 whole entry, looked up): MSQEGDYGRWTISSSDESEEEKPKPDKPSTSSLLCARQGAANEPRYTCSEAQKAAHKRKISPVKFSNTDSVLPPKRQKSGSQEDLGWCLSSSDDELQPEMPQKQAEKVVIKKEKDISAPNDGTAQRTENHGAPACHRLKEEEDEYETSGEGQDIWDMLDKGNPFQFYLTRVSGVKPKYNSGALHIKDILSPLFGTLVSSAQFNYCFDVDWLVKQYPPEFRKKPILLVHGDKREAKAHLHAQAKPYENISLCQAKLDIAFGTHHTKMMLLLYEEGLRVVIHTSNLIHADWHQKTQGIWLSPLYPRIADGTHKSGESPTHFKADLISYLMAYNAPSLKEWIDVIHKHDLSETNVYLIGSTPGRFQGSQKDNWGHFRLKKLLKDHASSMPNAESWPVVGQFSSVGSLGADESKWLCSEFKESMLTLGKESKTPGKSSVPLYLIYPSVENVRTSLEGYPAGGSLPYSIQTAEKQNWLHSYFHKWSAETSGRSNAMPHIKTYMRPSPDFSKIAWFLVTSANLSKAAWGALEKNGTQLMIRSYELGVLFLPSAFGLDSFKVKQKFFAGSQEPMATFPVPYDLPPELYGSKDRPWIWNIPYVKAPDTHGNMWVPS
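Recombinant E. coli-expressed Tdp1 (1 nM) preincubated with compound 15 min at RT, then 5'-biotin/3'-phosphotyrosine-FITC DNA substrate (15 nM) added for 5 min. AlphaScreen beads (10 ug/ml) added, 10 min RT; tyrosine-FITC cleavage read as signal loss.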
Gal4-VP16 FLuc = VP16 counterscreen qHTS for inhibitors of ROR gamma transcriptional activity; hit rate 3.5% among 310,000; Drosophila S2 Gal4-VP16 UAS-luciferase, luminescence, 20 h; Potency, µM (titrated, usually from 53.6 µM), usual class: inhibitors;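 further: Gal4-VP16 expression switched on by copper sulfate through the metallothionein promoter; nearly all actives have a fitted effect of over 50% in size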
TDP1 cell noCPT = qHTS for Inhibitors of human tyrosyl-DNA phosphodiesterase 1 (TDP1): qHTS in cells in absence of CPT. DT40 Tdp1-/- hTDP1 cells, no CPT, ATP luminescence, 48 h. Potency, µM (series often up to 46.2 µM), hits mostly inhibitors. hit rate 15% among 420,000. AID 686978, 2013; further: nearly all actives have a fitted effect of over 55% in size
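Stably hTDP1-transfected Tdp1-null chicken DT40 cells were treated with library compounds minus camptothecin and grown for at least 48 hr at 37 °C, after which cellular ATP was quantified by luminescence.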
TDP1 cell CPT = qHTS for Inhibitors of human tyrosyl-DNA phosphodiesterase 1 (TDP1): qHTS in cells in presence of CPT. chicken DT40 Tdp1-/-;hTDP1 cells + 20 nM CPT, ATP luminescence, 48 h. Potency, µM (titrated, usually from 46.2 µM), actives largely listed as inhibitors. hit rate 12% among 420,000; further: nearly all actives have a fitted effect of over 55% in size
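Chicken DT40 Tdp1-/- cells stably complemented with human TDP1 were seeded at 400 cells/well in medium containing 20 nM camptothecin, exposed to pin-transferred compounds, and grown at 37 °C for at least 48 hr. Viability was read as ATP luminescence.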
RORg inh = qHTS for inhibitors of ROR gamma transcriptional activity; Drosophila S2 Gal4-RORgamma UAS-luciferase reporter, 20 h; Potency, µM (highest dose often 53.6 µM), most hits filed as inhibitors; hit rate 5.4% among 310,000; Nuclear receptor ROR-gamma (Mus musculus), P51450; further: nearly all actives have a fitted effect of over 60% in size
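ROR gamma transcriptional activity was tracked as Gal4-UAS luciferase output in stably transfected Drosophila Schneider cells, with compound added 1 hr before 700 uM copper sulfate induction and a 20 hr ambient-temperature incubation.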
Large screens that a line does not name were inactive. Only some compounds are listed: those with a hit (about 19% of all), similar ones and a draw of the others. The call rests on the fitted dose curve; in most records, active means well fitted curve in the direction sought with a large enough effect; inconclusive means small, poorly fitted or top-dose-only effect, or another doubt; inactive means no such curve, though single readings can be large; an effect the other way counts as inactive or inconclusive.

COc1ccc(CNC(=O)c2ccc3c(c2)N(Cc2ccccc2)CCS3)cc1	TDP1 cell noCPT 15µM, TDP1 cell CPT inconclusive (no result: Gal4-VP16 FLuc, RORg inh)
Cc1ccccc1Cn1c(-c2cncs2)nc2ccccc21	TDP1 cell noCPT inconclusive, TDP1 cell CPT inconclusive
O=c1c2ccccc2nc(-c2ccc(Br)cc2)n1Cc1ccccc1	TDP1 cell noCPT 23.1µM, TDP1 cell CPT 8.2µM
COc1cc(C(=O)C(=O)N2CCN(c3ccc(C)cc3)CC2)cc2ccccc12	TDP1 cell noCPT 15µM, TDP1 cell CPT 15µM (no result: TDP1 inh, Gal4-VP16 FLuc, RORg inh)
CC1S/C(=C(\C#N)C(=O)NCc2ccco2)N(Cc2ccco2)C1=O (centres undefined)	TDP1 cell noCPT inconclusive, TDP1 cell CPT 8.2µM
COc1ccc(C(CC(=O)Nc2ccccc2OC)n2cccc2)cc1 (centres undefined)	TDP1 cell noCPT 10µM, TDP1 cell CPT 16µM
Cc1ccccc1OCC(O)CN1CCN(CC(O)COc2ccccc2C)C(C)C1 (centres undefined)	TDP1 cell noCPT 16µM, TDP1 cell CPT inconclusive (no result: TDP1 inh)
COc1ccc(-c2[nH]nc3c2C(c2ccc(OC(=O)N4CCOCC4)cc2)C(C#N)=C(N)O3)cc1 (centres undefined)	none
Cc1ccc(C)c(Cn2c(=O)n(CCCC(=O)NCc3ccco3)c(=O)c3sccc32)c1	TDP1 cell noCPT 12µM, TDP1 cell CPT 23µM
Cc1[nH]c2ccc3ccccc3c2c(=O)c1C/C=C/Cl	RORg inh inconclusive (no result: TDP1 inh)
Cc1nn(CCCC(=O)NCc2ccc(OC(C)C)cc2)c(=O)c2c1sc1ccccc12	TDP1 cell noCPT inconclusive, TDP1 cell CPT inconclusive (no result: Gal4-VP16 FLuc, RORg inh)
COc1cc(OC)c2ccc(=O)oc2c1C(CCN1CCOCC1)c1ccc(N(C)C)cc1 (centres undefined)	none (no result: TDP1 cell noCPT, TDP1 cell CPT)
O=C(Nc1cccc2ccccc12)c1ccccc1	TDP1 cell CPT inconclusive
CN(C)CCCN(Cc1ccccc1)C(=S)Nc1cccc(C(F)(F)F)c1	TDP1 cell noCPT inconclusive, TDP1 cell CPT 14.6µM
CC12CCC(=O)N1C(C(=O)Nc1nc3ccc(F)cc3s1)CS2 (centres undefined)	TDP1 cell noCPT 10µM (no result: Gal4-VP16 FLuc, RORg inh)
O=S(=O)(c1ccccc1)N1CCN(S(=O)(=O)c2ccccc2)CC1	none (no result: Gal4-VP16 FLuc, RORg inh)
O=C(CNS(=O)(=O)c1ccc(Br)s1)N1CCN(c2ccc(F)cc2)CC1	TDP1 cell noCPT 23µM, TDP1 cell CPT inconclusive, RORg inh inconclusive
O=C(NC(=S)NC1CCCCC1)c1ccccc1[N+](=O)[O-]	Gal4-VP16 FLuc 5.6µM, RORg inh 5µM
CCSc1nc2ccccc2n1Cc1ccccc1F	TDP1 cell noCPT inconclusive
Cc1ccc(C)c(N2CCN(C(=O)c3ccc(CS(=O)Cc4cccc(Cl)c4)o3)CC2)c1 (centres undefined)	TDP1 cell CPT inconclusive
OCC1(Cc2ccccc2F)CCCN(CCc2ccccc2)C1 (centres undefined)	TDP1 cell noCPT inconclusive (no result: TDP1 inh)
Cc1ccccc1-c1noc(CSc2nc3ccccc3[nH]2)n1	TDP1 cell noCPT 6.5µM, TDP1 cell CPT 18µM (no result: Gal4-VP16 FLuc, RORg inh)
O=C(c1ccc2c(=O)n3c(nc2c1)CCCCC3)N1CCN(c2cccc(Cl)c2)CC1	TDP1 cell noCPT 23µM, TDP1 cell CPT 18µM (no result: TDP1 inh)
O=C(Cn1nc(Cc2cccnc2)c2ccccc2c1=O)N1CCN(c2ccc(F)cc2)CC1	TDP1 cell noCPT 23µM, TDP1 cell CPT inconclusive (no result: Gal4-VP16 FLuc, RORg inh)
N#Cc1cc2c(nc1SCc1cccnc1)CCCC2	none
Cn1c(CNS(=O)(=O)c2ccc(F)cc2)n[nH]c1=S	none
CCCCCNC(=O)C(c1ccc(C(F)(F)F)cc1)n1c(=O)c(-c2ccco2)nc2ccccc21 (centres undefined)	TDP1 cell noCPT 18µM, TDP1 cell CPT inconclusive (no result: TDP1 inh, Gal4-VP16 FLuc, RORg inh)
CN(C)CCCN(Cc1ccccc1)C(=S)Nc1ccc(F)c(Cl)c1	TDP1 cell noCPT 18.4µM
CC(=O)N/C(=C/c1ccccc1)C(=O)NCCO	none
CCCN1CCN(CCCNC(=O)CCCn2nc(C)c3sc4ccccc4c3c2=O)CC1	none
